Assay [1] deals with DLD1. The assay is described as follows: cell viability (CellTiter-Glo) relative to plate median (fraction of plate median); higher = more viable cells. Conditions: 5 µM; treatment time 24 h; reporter: 7TFP. The essentials:
(§1)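 After seeding in 384-well plates, colorectal cancer cell lines carrying stable lentiviral TCF/Wnt firefly luciferase reporters (7TFP or TCF4/Wnt) were left 24 h. Library compounds were then added at a final 5 µM for 24 h. A Tecan F500 reader measured firefly luciferase or CellTiterGlo luminescence on parallel plates, with each well normalised to the plate median by webcellHTS2 (additive, no log transformation), and two independent replicates averaged.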
On the technique in general: In ATP-based viability assays light output follows the ATP content of the culture.

Assay [2] has as its system HCT116. The description is as above. To be noted: 5 µM; treatment time 24 h; reporter: TCF4/Wnt. A digest of the protocol: as §1
The subject of assay [3] is SW480. The assay is described as above. To be noted: 5 µM; treatment time 24 h; reporter: 7TFP. The essentials:
as §1

Assay [4] relates to DLD1. The assay is described as follows: TCF/Wnt firefly luciferase reporter signal relative to plate median (fraction of plate median); higher = higher Wnt reporter signal. Conditions: 5 µM; treatment time 24 h; reporter: 7TFP. A digest of the protocol: as §1
For orientation: A reporter such as luciferase makes a cellular process visible.

Assay [5] deals with SW480. The assay is described as above. Conditions: 5 µM; treatment time 24 h; reporter: 7TFP. The essentials:
as §1

From the supplement of paper PMC6522484 come the findings set out here.

± gives the standard deviation of the averaged measurements.

For the compound `COc1ccc2c(c1)OCC(Cc1ccc(OC)c(OC(C)=O)c1)C2=O` (stereo not given), the cell viability in assay [1] turned out to be 1.025 ± 0.0071; in assay [2], 0.919 ± 0.059; in assay [3] it was 1.03. The “TCF/Wnt firefly luciferase reporter signal” value in assay [4] came out at 0.969 ± 0.12; in assay [5] it was 0.858 ± 0.18.
The corresponding values for `CC[C@H](C)[C@H](N)C1=N[C@H](C(=O)N[C@@H](CC(C)C)C(=O)N[C@H](CCC(=O)O)C(=O)N[C@H](C(=O)N[C@H]2CCCCNC(=O)[C@H](CC(N)=O)NC(=O)[C@@H](CC(=O)O)NC(=O)[C@H](Cc3cnc[nH]3)NC(=O)[C@@H](Cc3ccccc3)NC(=O)[C@H]([C@@H](C)CC)NC(=O)[C@@H](CCCN)NC2=O)[C@@H](C)CC)CS1` are 1.05 ± 0.05, 1.03 ± 0.021, 0.992 ± 0.04, 1.03 ± 0.042 and 1.03 ± 0.021.
Consider `CC(=O)O[C@@H]1c2c(ccc3ccc(=O)oc23)OC(C)(C)[C@@H]1OC(=O)CC(C)C`, for which the cell viability in assay [1] worked out at 0.979 ± 0.044; in assay [2] it was 1.02 ± 0.029; in assay [3] it was 0.931 ± 0.059. Also, the “TCF/Wnt firefly luciferase reporter signal” value in assay [4] came out at 0.875 ± 0.066; in assay [5], 0.959 ± 0.054.
The corresponding values for `NCCCC(O)(P(=O)(O)O)P(=O)(O)O` are 0.98 ± 0.028, 0.974 ± 0.12, 0.963 ± 0.0042, 0.974 ± 0.12 and 1.02 ± 0.03.
In the case of `C[C@@H]1Cc2cc(O)cc(O)c2C(=O)O[C@H](C)CC(=O)O[C@H](CO)CC(=O)O[C@H](C)Cc2cc(O)cc(O)c2C(=O)O[C@H](C)CC(=O)O1`, the cell viability worked out at 1.04 ± 0.11 in assay [1], 1.14 ± 0.035 in assay [2] and 1.01 ± 0.062 in assay [3]. Moreover, the “TCF/Wnt firefly luciferase reporter signal” value was determined as 0.938 ± 0.028 in assay [4] and 1.05 ± 0.05 in assay [5].
As to `CS(=O)(=O)Nc1ccc([N+](=O)[O-])cc1Oc1ccccc1`, the cell viability in assay [1] amounted to 1.02 ± 0.021; in assay [2], 0.967 ± 0.089; in assay [3], 0.978 ± 0.018. In addition, the “TCF/Wnt firefly luciferase reporter signal” value was found to be 1.01 ± 0.022 in assay [4] and 0.981 ± 0.028 in assay [5].
`C[C@@H]1CC2C3C[C@H](F)C4=CC(=O)C=C[C@]4(C)[C@@]3(F)[C@@H](O)C[C@]2(C)[C@@]1(O)C(=O)COC(=O)C(C)(C)C` (stereo not given in full): the cell viability in assay [1] was determined as 1.01 ± 0.021; in assay [2], 0.925 ± 0.039; in assay [3], 1 ± 0.025. Further, the results for the “TCF/Wnt firefly luciferase reporter signal” value in assay [4] and in assay [5] were 1.16 ± 0.064 and 1.085 ± 0.0071, respectively.
Regarding `O=C(O)/C=C/C=C/c1ccccc1`, the values for the cell viability in assay [1], in assay [2] and in assay [3] were 0.976 ± 0.16, 0.9625 ± 0.0092 and 0.98 ± 0.0057, respectively. Also, the entries for the “TCF/Wnt firefly luciferase reporter signal” value in assay [4] and in assay [5] were 0.906 ± 0.028 and 0.729 ± 0.071, respectively.
The corresponding values for `Clc1ccc(C(Cn2ccnc2)OCc2ccsc2Cl)c(Cl)c1` (stereo not given) are 0.966 ± 0.077, 0.98 ± 0.085, 1.005 ± 0.0071, 0.923 ± 0.14 and 0.894 ± 0.023.
For `C[C@@H]1CCCCCCCCC[C@H](OC(=O)CCC(=O)O)C(=O)/C=C/C(=O)O1` the same measures were 1.03 ± 0.05, 1.09 ± 0.11, 1.02 ± 0.028, 1.17 ± 0.05 and 1.09 ± 0.014.
Turning to `O=C(O)c1cc(/N=N/c2ccc(S(=O)(=O)Nc3ccccn3)cc2)ccc1O`, the cell viability stood at 0.992 ± 0.0042 in assay [1], 1 ± 0.078 in assay [2] and 1.04 ± 0.057 in assay [3]. The “TCF/Wnt firefly luciferase reporter signal” value in assay [4] is 0.899 ± 0.083; in assay [5], 0.837 ± 0.02.
As for `N=C(N)c1ccc(OCCCCCOc2ccc(C(=N)N)cc2)cc1`, the cell viability is 0.93 ± 0.21 in assay [1], 0.9365 ± 0.0078 in assay [2] and 1.01 ± 0.014 in assay [3]. Also, the “TCF/Wnt firefly luciferase reporter signal” value in assay [4] worked out at 1.035 ± 0.0071; in assay [5], 0.795 ± 0.013.
For `O=c1cc(-c2cc(O)c(O)c(O)c2)oc2cc(O)cc(O)c12`, the values for the cell viability in assay [1], in assay [2] and in assay [3] were 1.02 ± 0.014, 1.06 ± 0.057 and 0.943 ± 0.031, respectively. Further, the entries for the “TCF/Wnt firefly luciferase reporter signal” value in assay [4] and in assay [5] were 1 ± 0.057 and 0.952 ± 0.059, respectively.
As to `C[C@@H]1NC(=O)[C@@H](N)CNC(=O)[C@H](C2CCNC(=N)N2)NC(=O)/C(=C/NC(N)=O)NC(=O)[C@H](CNC(=O)CC(N)CCCN)NC1=O.N=C1NCC[C@H]([C@@H]2NC(=O)/C(=C/NC(N)=O)NC(=O)[C@H](CNC(=O)C[C@@H](N)CCCN)NC(=O)[C@H](CO)NC(=O)[C@@H](N)CNC2=O)N1`, the cell viability was determined as 1.03 ± 0.052 in assay [1], 0.993 ± 0.081 in assay [2] and 0.996 ± 0.076 in assay [3]. Besides, the “TCF/Wnt firefly luciferase reporter signal” value worked out at 0.816 ± 0.0071 in assay [4] and 0.871 ± 0.093 in assay [5].
